Test [1] is described as follows: stimulators of insulin release from INS-1E, primary screen, cell-based, 5 mM glucose, NPC library (AID 1117329). The following applies: rat INS-1E insulin secretion, at 10 µM, stronger effect = higher value.
A short description of test [2]: growth inhibition of GSK3B-pretreated HCT116 cells – cell-based, CellTiter-Glo, 0.2 to 20 µM (AID 1117336;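 active = compounds lowering colon cancer cell viability after pretreatment blocking the GSK3B kinase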). The following applies: HCT116 viability after GSK3B inhibitor, at 20 µM, stronger effect = higher value.
Test [3] is described as follows: inhibition of endothelial tube formation, primary screen, imaging, VEGF stimulated, CD31 staining, tube area, NPC library (AID 1117340;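 active = compound that reduces growth-factor-driven endothelial tube area in a mixed cell culture, no cutoff stated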). The following applies: VEGF-stimulated ADSC/ECFC co-culture, at 10 µM, stronger effect = higher value.
The nature of test [4]: glucagon-like peptide 1 release enhancers, primary assay, NCI-H716 cell line, NPC library (AID 1117341;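 active = compound raises GLP1 secretion from the human gut endocrine cells, with no numeric limit stated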). The conditions noted are these: NCI-H716 cells, at 10 µM, stronger effect = higher value.
A short description of test [5]: HCT116 colon cancer cell growth inhibition, primary screen, CellTiter-Glo luminescence, NPC library (AID 1117342;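 active = compounds that lower survival of HCT116 colon cancer cells in the luminescence readout, no numeric limit stated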). The following applies: at 20 µM (top of the series).
Test [6] is described as follows: CellTiter-Glo luminescent readout of SW480 viability loss, NPC library primary (AID 1117343;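 active = compounds that lower viability of the colon cancer cells in the luminescence readout, with no numeric limit stated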). The conditions noted are these: CellTiter-Glo luminescence; at 20 µM (top of the series).
The nature of test [7]: decreased DLD-1 cellular survival, CellTiter-Glo luminescent readout, NPC compound collection, primary HTS (AID 1117346;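 active = compounds that lower survival of DLD-1 colon cancer cells in the luminescence readout, no cutoff given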). The following applies: DLD-1 viability, CellTiter-Glo luminescence; at 20 µM (top of the series).
Test [8] concerns the target 6-phosphogluconate dehydrogenase, decarboxylating (Homo sapiens) (UniProt P52209). As to the kind of experiment: 6PGD enzyme inhibitors, primary screen, biochemical, human, recombinant enzyme, NADPH absorbance (AID 1159550;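 active = at least 20% inhibition of 6-phosphogluconate dehydrogenase activity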). The conditions noted are these: recombinant 6PGD, NADPH absorbance 341 nm; at 10 µM; stronger effect = higher value.
Test [9] in a line: differential killing of epithelial or mesenchymal cells, primary screen, imaging, PC-3E GFP, TEM4-18 mCherry, co-culture (AID 1345086;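 active = compounds killing one labelled cell type while sparing the other, by normalised counts and ratio limits, not self-fluorescent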;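 for all read-outs here: cells exposed to compound for 72 h before imaging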;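 for red/green cell ratio (normalised): normalised mesenchymal count divided by normalised epithelial count so high means epithelial killing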). The conditions noted are these: imaging cell counts, at 1 µM; for red/green cell ratio (normalised): actives lie on both sides, counts scaled to control wells, 1 = unselective.
[10] abbreviates: measured here: epithelial PC-3E GFP cell survival.
The mark [11] stands for this setting: measured here: mesenchymal TEM4-18 mCherry cell survival.

Molecules are shown by their SMILES. Calls of active or inactive are those of the source.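 Rule for the calls, unless noted: active = compound raises insulin release from rat beta cells at 5 mM glucose, no numeric limit stated; inactive = the rest.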

6-phosphogluconate dehydrogenase, decarboxylating (Homo sapiens), sequence (P52209 whole entry, looked up): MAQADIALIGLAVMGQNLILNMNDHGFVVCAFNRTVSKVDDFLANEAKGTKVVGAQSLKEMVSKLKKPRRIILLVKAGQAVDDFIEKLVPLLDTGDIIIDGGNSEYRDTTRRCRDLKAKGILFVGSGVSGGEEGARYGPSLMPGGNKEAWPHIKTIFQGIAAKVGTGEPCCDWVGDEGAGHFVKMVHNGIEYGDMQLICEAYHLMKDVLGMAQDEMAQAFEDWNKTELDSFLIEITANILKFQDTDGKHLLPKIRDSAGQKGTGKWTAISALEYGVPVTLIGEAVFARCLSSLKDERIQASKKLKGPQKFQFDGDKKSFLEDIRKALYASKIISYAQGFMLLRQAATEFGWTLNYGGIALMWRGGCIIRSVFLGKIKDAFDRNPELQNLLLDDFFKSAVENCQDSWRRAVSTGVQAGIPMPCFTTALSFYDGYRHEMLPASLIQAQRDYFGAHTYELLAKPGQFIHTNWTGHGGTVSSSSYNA

For `Cn1c(=O)c2c(ncn2CCO)n(C)c1=O`, in [1], the insulin secretion stimulation was 1.4% (inactive). In addition, the viability decrease in [2] was 15.8% (inactive). Also, the tube area decrease in test [3] is -12.3% (inactive). Also, in [4], the GLP1 secretion stimulation was -0.6% (inactive). The inhibition of viability in [5] was -8% (inactive). The viability decrease (inhibition) is -1.2% (inactive) in test [6] and -21.2% (inactive) in [7]. Also, the inhibition in [8] was -5.12% (inactive). Also, in test [9], the red/green cell ratio (normalised) was 1.06 (inactive). The results for the normalised cell number in [9] (setting [10]) and in [9] (setting [11]) were 0.95 and 1.01, respectively.
As for `COc1ccc(CN(CCN(C)C)c2ncccn2)cc1`, the insulin secretion stimulation in test [1] is 1.5% (inactive). In test [2], the viability decrease was -26.6% (inactive). For the same compound, in [3], the tube area decrease was 5% (inactive). Also, the GLP1 secretion stimulation in [4] was 4.9% (inactive). Also, in test [5], the inhibition of viability is 14.6% (inactive). In addition, the viability decrease (inhibition) in test [6] was 4.3% (inactive); in test [7], -22.1% (inactive). Further, the inhibition in test [8] is 0.837% (inactive). In [9], the red/green cell ratio (normalised) is 1.15 (inactive). Further, the normalised cell number in [9] (setting [10]) was 1.04; in test [9] (setting [11]), 1.2.
With `CC(=O)Oc1ccc(C(c2ccc(OC(C)=O)cc2)c2ccccn2)cc1`, the insulin secretion stimulation in [1] is 2.65% (inactive). In addition, the viability decrease in test [2] was 41.4% (inactive). Besides, in [3], the tube area decrease was 15.6% (inactive). The GLP1 secretion stimulation in test [4] is 5.8% (inactive). The inhibition of viability in test [5] is 67.8% (active). The viability decrease (inhibition) in [6] was -6% (inactive); in test [7], 53.5% (active). Besides, the inhibition in [8] is 4.53% (inactive). The red/green cell ratio (normalised) in [9] is 0.85 (inactive). The normalised cell number in test [9] (setting [10]) worked out at 1.24; in test [9] (setting [11]) it was 1.06.
As to `O=C1c2cccc(O)c2C(=O)c2c(O)cccc21`, in test [1], the insulin secretion stimulation was -2.2% (inactive). For the same compound, in test [2], the viability decrease was 21.4% (inactive). For the same compound, in test [3], the tube area decrease is 6% (inactive). The GLP1 secretion stimulation in [4] was 0% (inactive). In addition, in test [5], the inhibition of viability was 21.9% (inactive). Also, the figures for the viability decrease (inhibition) in test [6] and in test [7] were 52.4% (active) and 9.7% (inactive), respectively. For the same compound, in test [8], the inhibition was -6.73% (inactive). Besides, the red/green cell ratio (normalised) in [9] is 1.24 (inactive). Also, the normalised cell number stood at 1.22 in test [9] (setting [10]) and 1.51 in test [9] (setting [11]).
Turning to `Cc1ccnc(NS(=O)(=O)c2ccc(N)cc2)n1`, the insulin secretion stimulation in test [1] is -0.3% (inactive). The viability decrease in test [2] is 9.35% (inactive). The tube area decrease in test [3] is -12.6% (inactive). Moreover, in test [4], the GLP1 secretion stimulation was 2.1% (inactive). Also, the inhibition of viability in [5] was 2.4% (inactive). For the same compound, the viability decrease (inhibition) in test [6] is 31.8% (inactive); in test [7], 7.5% (inactive). Further, the inhibition in [8] is 2.58% (inactive). Besides, the red/green cell ratio (normalised) in test [9] was 1.35 (inactive). Besides, the normalised cell number amounted to 0.98 in [9] (setting [10]) and 1.33 in test [9] (setting [11]).
For the compound `CN1C(C)(C)CCCC1(C)C`, in [1], the insulin secretion stimulation is 0.8% (inactive). Further, the viability decrease in test [2] is 23.2% (inactive). Moreover, in test [3], the tube area decrease was 2.5% (inactive). The GLP1 secretion stimulation in test [4] was -2.3% (inactive). Further, in [5], the inhibition of viability is -1.5% (inactive). Also, the values for the viability decrease (inhibition) in [6] and in test [7] were -25.5% (inactive) and -10.7% (inactive), respectively. In addition, the inhibition in test [8] is 2.01% (inactive). The red/green cell ratio (normalised) in [9] was 0.96 (inactive). Moreover, the normalised cell number in test [9] (setting [10]) is 1.09; in test [9] (setting [11]) it was 1.05.
As to `O=C1c2ccccc2C(=O)c2c1ccc(O)c2O`, in [1], the insulin secretion stimulation was -2% (inactive). Moreover, the viability decrease in test [2] is 45.6% (inactive). Moreover, in test [3], the tube area decrease is -9.9% (inactive). The GLP1 secretion stimulation in test [4] was -3.8% (inactive). Also, the inhibition of viability in test [5] is 9.2% (inactive). In addition, the viability decrease (inhibition) in [6] is 112% (active); in [7], 65.7% (active). The inhibition in test [8] is 1.17% (inactive). The red/green cell ratio (normalised) in test [9] was 0.87 (inactive). Further, the normalised cell number stood at 1.05 in test [9] (setting [10]) and 0.91 in test [9] (setting [11]).

Source of the values: PubChem BioAssay.
